Data published in PubChem BioAssay AID2501 (Southern Research Specialized Biocontainment Screening …, 2010).
The whole screen tested about 2,200 compounds, of which about 1,200 (55%) were called active. Cut-off not given; nearly all actives show IC50 up to about 92 µM. The set was probably picked from earlier hits. The list shows a part of the results.

assay: counter assay for TAg ATPase ADP read-out – biochemical, ADP-Hunter, fluorescence, counter-screen (AID 2501); conditions: series mostly up to 100 µM; inhibition: at the top concentration;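 further: purified T antigen ATPase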;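 on inhibition: 0% = enzyme with vehicle and 100% = reference inhibitor wells; higher means more inhibition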

| SMILES | IC50 | inhibition |
| --- | --- | --- |
| NC(=O)Cn1c(=O)n(CCC(=O)NCCSCc2ccccc2)c(=O)c2ccccc21 | – | -26.1% (inactive) |
| C=CCn1c(SCC(C)=O)nc2scc(-c3ccco3)c2c1=O | – | -13.2% (inactive) |
| CCOC(=O)Cn1c(=O)oc2cc(S(=O)(=O)NCCC(C)C)ccc21 | – | 17.2% (inactive) |
| COc1cc(/C=N/NC(=O)CC#N)cc(Br)c1O | 6.13 µM (active) | – |
| COc1ccccc1CNC(=O)COC(=O)c1c(C)nn(-c2ccccc2)c1Cl | – | -21.6% (inactive) |
| CCOC(=O)N1CCN(c2cc(NCCC(=O)O)c3c4c(onc24)-c2ccccc2C3=O)CC1 | 8.63 µM (active) | – |
| CC(=O)Nc1ccc(OCCOc2ccc(/C=C3\C(=N)N4N=C(C)SC4=NC3=O)cc2)cc1 | – | -24.2% (inactive) |
| O=S1(=O)N=C(Nc2ccc(O)cc2)c2ccccc21 | 3.57 µM (active) | – |
| CC[C@H](C)[C@H](NC(=O)c1ccccc1)C(=O)Nc1ccc(S(=O)(=O)Nc2cc(C)nc(C)n2)cc1 | – | -9.31% (inactive) |
| N#C/C(=C\c1ccc(O)c(O)c1)C(=O)Nc1ccccc1 | 12.6 µM (active) | – |
| Cc1oc(-c2cccs2)nc1CN1CCN(C(C)C)C(CCO)C1 (centres undefined) | – | -11.3% (inactive) |
| Oc1cnn(-c2ccccc2)c1 | 7.63 µM (active) | – |
| Cc1ccc2oc(=O)c(/C=C(\O)CC(C)C)nc2c1 | 4.38 µM (active) | – |
| CCN=C(Nc1ccc2c(c1)OCO2)SC1CC(=O)N(c2ccc(OC)cc2)C1=O (centres undefined) | – | -27.4% (inactive) |
| Cc1ccc(S(=O)(=O)Nc2c(O)ccc3ccccc23)cc1 | 70.6 µM (active) | – |
| O=C(CC1SC(=O)NC1=O)Oc1ccc(/C=N/NC(=O)c2ccccc2O)cc1 (centres undefined) | 50.6 µM (active) | – |
| O=C(N/N=C(\c1ccccc1)c1cccnc1)c1cc(O)ccc1O | 3.71 µM (active) | – |
| Cc1csc(NC(=O)NC2(C(F)(F)F)Oc3ccccc3O2)n1 | 12 µM (active) | – |
| O=C1C=CC(=O)N1c1ccc(O)cc1 | – | 29.8% (inactive) |
| Cn1cccc1/C=N/N1CCN(Cc2ccccc2)CC1 | 21 µM (active) | – |
| CC[N+]1(CC(O)COC2CC(C)CC(C)(C)C2)CCOCC1 (centres undefined) | – | -12.7% (inactive) |
| COc1ccc(-n2c(=O)c3c4c(sc3n3c(=S)[nH]nc23)COC(C(C)C)C4)cc1 (centres undefined) | 16.3 µM (active) | – |
| CCn1c(/C=C/c2ccc(O)c(O)c2)nc2ccccc2c1=O | 64.8 µM (active) | – |
| COCc1cc(CN2CCN(CCc3ccccc3)C(CCO)C2)ccc1OC (centres undefined) | – | -22.7% (inactive) |
| COc1cccc(C(=O)Nc2ccc3c(c2)n(C)c(=O)n3C)c1 | 12.6 µM (active) | – |
| CCOc1cccc(=O)c2c(C)n(Cc3ccco3)c(C)c12 | – | 27.8% (inactive) |

| SMILES | IC50 | inhibition |
| --- | --- | --- |
| COc1cccc(NC(=S)Nc2ccc(O)cc2)c1 | 1.13 µM (active) | – |
| Oc1ccc(-c2nc(-c3ccc(F)cc3)c(-c3ccncc3)[nH]2)cc1 | 8.21 µM (active) | – |
| O=c1c(-c2ccc([N+](=O)[O-])cc2)coc2c(O)c(O)ccc12 | 11.1 µM (active) | – |
| C#CCOCCOCCOCCNc1nc(N2CCN(C(=O)CCCCCCCCCCNC(=O)[C@H]([C@@H](C)CC)n3cc(CCCCN=C(N)N)nn3)CC2)nc(N2CCN(C(=O)CCCCCCCCCCNC(=O)[C@H]([C@@H](C)CC)n3cc(CCCCN=C(N)N)nn3)CC2)n1 | – | 2.94% (inactive) |
| Cc1cc(C)c2c(=O)n(CC(=O)Nc3cccc(Cl)c3C)sc2n1 | – | -7.59% (inactive) |
| CCOC(=O)C1CCCN(C(=O)Cn2sc3nc(C)cc(C)c3c2=O)C1 (centres undefined) | – | 20.5% (inactive) |
| CNC(=O)c1ccc(-c2sc3nc(N4CCOCC4)c4c(c3c2N)CCCC4)o1 | 14.8 µM (active) | – |
| Cc1cs/c(=N\N=C\c2ccc(O)cc2)n1Cc1ccco1 | 5.01 µM (active) | – |
| COc1cc(/C=N/NC(=O)c2cccs2)ccc1O | 4.58 µM (active) | – |
| CN1CCc2cccc3c2C1Cc1ccc(O)c(O)c1-3 (centres undefined) | – | -64.7% (inactive) |
| O=C(Cn1c(=O)n(Cc2ccco2)c(=O)c2c3c(sc21)CCCCC3)c1ccccc1 | – | -11.9% (inactive) |
| COc1cccc(CNC(=O)Cc2ccc(Br)cc2)c1 | – | 4.92% (inactive) |
| O=C(NN1C(=O)/C(=C/c2cc([N+](=O)[O-])ccc2O)SC1=S)c1ccccc1O | – | -3.7% (inactive) |
| CC1C/C(=C/c2ccco2)C(=O)/C(=C/c2ccco2)C1 (centres undefined) | – | 28.2% (inactive) |
| COc1cc(C2C(C#N)=C(N)Oc3n[nH]c(-c4cccnc4)c32)cc(Br)c1O (centres undefined) | 16.7 µM (active) | – |
| COc1cc(/C=N/NC(=O)c2ccccc2)ccc1O | 5.63 µM (active) | – |
| CCOc1ccccc1NC(=S)N1CCN(c2ccc(O)cc2)CC1 | 6.75 µM (active) | – |
| N#C/C(=C\c1coc2ccc(O)cc2c1=O)C(=O)Nc1nc2ccccc2s1 | 80.4 µM (active) | – |
| O=C1C(=Cc2ccc(Br)o2)C(=O)c2ccccc21 | – | 29.5% [at 50 µM] (inactive) |
| CSc1nc(Cl)cc(Nc2ccc(O)cc2)n1 | 11.3 µM (active) | – |
| CC(=O)Nc1ccc(N2CCCCC2)cc1 | 12.1 µM (active) | – |
| CC(=O)N1N=C(c2ccc(C)cc2)CC1c1ccco1 (centres undefined) | – | 27.2% (inactive) |
| Cc1ccc(C2=NOC(=O)/C2=C\c2ccccc2)cc1 | – | 10.9% (inactive) |
| CCn1c2ccccc2c2nnc(SCC(=O)N(C)C3CCS(=O)(=O)C3)nc21 (centres undefined) | – | 0.82% (inactive) |
| CCN(CC)c1ccc(NC(=O)c2cnn(CC)c2)cc1 | 4.27 µM (active) | – |
| Cc1ccc(NC(=O)CNC(=O)c2cccs2)nc1 | – | -35.3% (inactive) |

| SMILES | IC50 | inhibition |
| --- | --- | --- |
| NC(=O)N/N=C/c1c(Sc2nnnn2-c2ccccc2)nc2ccccn2c1=O | – | -35.8% (inactive) |
| COc1cc(C(c2c(C)[nH][nH]c2=O)c2c(C)[nH][nH]c2=O)ccc1OC(C)C | 69 µM (active) | – |
| COc1cc(SC)ccc1C(=O)N1CCN(c2ccc(O)cc2)CC1 | 5.86 µM (active) | – |
| CCOc1cc(/C=C2\N=C3CCCCCN3C2=O)ccc1O | 5.66 µM (active) | – |
| CN(C(=O)COC(=O)CNC(=O)CNC(=O)c1ccc(Cl)cc1Cl)c1ccccc1 | – | 16.9% (inactive) |
| Cc1cc(/C=N/NC(=O)C(O)(c2ccccc2)c2ccccc2)c(C)n1-c1cccc(C(=O)O)c1 | – | -36.7% (inactive) |
| C[N+]1(CCCCSc2ccc(O)cc2)CCCCC1 | 4.59 µM (active) | – |
| COc1ccc(CCNC(=O)c2cc(-c3ccc4c(c3)OCO4)on2)cc1OC | – | -21.9% (inactive) |
| O=C(COc1cccc(C(F)(F)F)c1)N1CCN(c2ccc(O)cc2)CC1 | 15.1 µM (active) | – |
| Cn1c(=O)oc2cc(S(=O)(=O)Nc3ccc(O)cc3)ccc21 | 3.81 µM (active) | – |
| O=C(N/N=C/c1ccc(-c2ccc(S(=O)(=O)Nc3ncccn3)cc2)o1)c1cc2ccccc2cc1O | – | 17.8% (inactive) |
| O=C(O)c1cc(N/N=C/c2cccc3ccccc23)ccc1Cl | – | 23.8% (inactive) |
| CCCCNC(=S)N(CCN(C)C)Cc1cc2cc3c(cc2[nH]c1=O)OCCO3 | – | 1.93% (inactive) |
| COc1ccc(-c2c(-c3ccc(O)cc3O)n[nH]c2C)cc1OC | 13.2 µM (active) | – |
| COc1ccc2cc(-c3[nH]ncc3CN3CCCN(c4ccccc4)CC3)ccc2c1 | – | 4.26% (inactive) |
| CCOC(=O)c1cc(-c2ccc(N)cc2)sc1N | 5.53 µM (active) | – |
| Oc1ccc(-c2nc3ccccn3c2NCc2ccco2)cc1 | 3.24 µM (active) | – |
| Cc1ccc(S(=O)(=O)N2CCOCC2)cc1NC(=O)CN1CCN(c2ccc(O)cc2)CC1 | 5.44 µM (active) | – |
| Cc1nnc(NC(=O)c2cc(-c3ccco3)nc3ccccc23)s1 | – | -14.3% (inactive) |
| Cc1ccsc1C(=O)N1CCCC(CCC(=O)N2CCN(c3ccccn3)CC2)C1 (centres undefined) | – | -0.27% (inactive) |
| O=C(O)c1cc(S(=O)(=O)O)cc(Nc2c3ccccc3nc3ccccc23)c1O | 14.7 µM (active) | – |
| CN(C)c1ccc(Nc2cc(Cl)ncn2)cc1 | 9.79 µM (active) | – |
| O=C(N/N=C/c1ccc(O)c(O)c1)C1CC1 | 4.15 µM (active) | – |
| C/C(=N/NS(=O)(=O)c1cccc([N+](=O)[O-])c1)c1c[nH]c2ccccc12 | 9.39 µM (active) | – |
| O=c1c2c([N+](=O)[O-])cc([N+](=O)[O-])cc2sn1Cc1ccccc1 | 77.3 µM (active) | – |
| COc1cc(OC)c(C2CC(=O)N3CN(c4ccc(C)cc4)CSC3=C2C#N)cc1OC (centres undefined) | 68 µM (active) | – |

| SMILES | IC50 | inhibition |
| --- | --- | --- |
| C=CCOC(=O)C1=C(C)N=c2s/c(=C3\C(=O)N(CC(=O)O)c4ccccc43)c(=O)n2C1c1ccc(OC)cc1 (centres undefined) | – | 16.1% (inactive) |
| Oc1cccc(/C=N/NC(=S)Nc2cccnc2)c1O | 8.21 µM (active) | – |
| Cn1c(SCC(=O)c2ccc(O)c(O)c2)nnc1-c1cccs1 | 15.9 µM (active) | – |
| O=C(O)c1cccc(S(=O)(=O)Nc2ccc3oc(=O)sc3c2)c1 | – | 24.3% (inactive) |
| COc1ccc(C(=O)N2CCN(C(=O)C3COc4ccccc4O3)CC2)cc1 (centres undefined) | – | -0.44% (inactive) |
| COC(=O)/C(=C/Nc1ccc(O)cc1)[N+](=O)[O-] | 3.8 µM (active) | – |
| Cc1ccc(NC(=O)CN2C(=O)N/C(=C/c3cc(C)n(-c4cccc(C(=O)O)c4)c3C)C2=O)cc1 | – | -2.73% (inactive) |
| NS(=O)(=O)c1cc(C(=O)NC2CCSc3ccccc32)ccc1Cl (centres undefined) | – | 10.5% (inactive) |
| Cc1nc(-c2ccc(O)c(O)c2)cs1 | 6.64 µM (active) | – |
| CC(C)N=C(NC#N)SCc1ccc(Br)cc1 | – | -13.4% (inactive) |
| CSS(=O)(=O)c1cccc2cccnc12 | – | 5.86% (inactive) |
| CC(=O)Nc1ccc(NC(=O)C(C)N2CCN(S(=O)(=O)c3ccc(C)cc3)CC2)cc1 (centres undefined) | – | -33.8% (inactive) |
| COc1cc(/C=N/Nc2ccccn2)ccc1O | 8.27 µM (active) | – |
| CC1(C)CC(=O)C=C(NCCc2ccccc2)C1 | – | -19.5% (inactive) |
| O=c1[nH]c2cc3c(cc2cc1CN(Cc1cccnc1)Cc1nnnn1Cc1ccco1)OCCO3 | – | -30.1% (inactive) |
| COc1cc(/C=N/NC(=O)C(=O)NCc2ccco2)ccc1O | 5.14 µM (active) | – |
| N#C/C(=C/c1ccc(O)c(O)c1)c1nc2ccccc2[nH]1 | 5.71 µM (active) | – |
| COc1cc(/C=N/Nc2nc3ccccc3[nH]2)cc(OC)c1O | 6.33 µM (active) | – |
| COc1ccc(N2CSC3=C(C#N)C(c4cc(OC)c(OC)cc4OC)CC(=O)N3C2)c(OC)c1 (centres undefined) | 78.4 µM (active) | – |
| CCCN1C(=O)/C(=C/c2ccc(OCc3ccc(C(=O)O)cc3)c(OC)c2)NC1=S | – | 19.4% (inactive) |
| CN(C(=O)c1ccccc1C(=O)OCC(=O)NCc1cccs1)C1CCCCC1 | 44.1 µM (active) | – |
| COC(=O)CN1C(=O)[C@@H]2[C@H](C1=O)[C@@H]1CC(C(=O)OC)=C[C@@H](C(=O)OC)[C@@H]3C1=C(C(=O)[C@]3(C)NC(=O)c1ccccc1)[C@@H]2C | – | 25.3% (inactive) |
| COC(=O)c1ccc(-c2ccc(/C=N/N3C(=O)C4C5C=CC(C6CC56)C4C3=O)o2)cc1 (centres undefined) | – | -39.7% (inactive) |
| COc1cc(C(=O)Nc2ccc(N(C)C)cc2)cc(OC)c1OC | 5.06 µM (active) | – |
| COc1cc(SC#N)ccc1N=Cc1c(C)[nH]n(-c2cccc3ccccc23)c1=O | – | 16% (inactive) |
| Cc1ccccc1OCC(=O)NCC(=O)OCC(=O)c1ccc([N+](=O)[O-])cc1 | – | 5.49% (inactive) |
